Experimental findings from PMC7826789 (International Journal of Molecular Sciences, 2021) are described below.

Test systems include NEK3; NEK4; NEK5; NEK6; NEK7; NEK9; NLK.
What all share (settings): Compound Concentration (nM):1000
In another assay the test system is T1, NIK.
T1 construct: gene MAP3K14

The next assay concerns T2, NIM1.
T2 construct: gene MGC42105

A further assay concerns T3, OSR1.
T3 construct: gene OXSR1
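Note: KINOMEscan scanMAX binding as percent activity remaining versus control; lower means stronger binding.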

Regarding `CC(C)COC(=O)c1ccc2c(c1)/C(=C/Nc1ccc(S(N)(=O)=O)cc1)C(=O)N2` [GW416981X], the “Percent Control” value in the assay with NEK3 is 95%; in the assay on NEK4 it was 90%; in the assay on NEK5, 100%; with NEK6, 100%; in the assay with NEK7, 100%; with NEK9, 83%. The “Percent Control” value in the assay with NIK is 95%; with NIM1, 86%; in the assay with NLK it was 100%; in the assay on OSR1 it was 100%.

On to `CCS(=O)(=O)c1ccc(OC)c(Nc2ncc(-c3cccc(F)c3)o2)c1` [GW621970X], for which the “Percent Control” value in the assay with NEK3 is 100%; with NEK4, 100%; with NEK5 it was 95%; in the assay with NEK6 it was 100%; with NEK7, 100%; with NEK9, 100%. Moreover, the “Percent Control” value with NIK was 93%; with NIM1, 100%; in the assay with NLK it was 100%; in the assay on OSR1, 100%.

On to `CC1=C(C(=O)Nc2ccc3[nH]ncc3c2)C(c2ccc(Cl)c(Cl)c2)CC(=O)N1` (stereo not drawn) [GSK299115A], for which the “Percent Control” value is 80% in the assay on NEK3; 89% in the assay with NEK4; 58% with NEK5; 95% with NEK6; 87% in the assay with NEK7; 68% in the assay with NEK9. Further, the “Percent Control” value is 76% with NIK, 79% with NIM1, 78% with NLK and 73% in the assay with OSR1.

For the compound `COc1ccc2cc(-c3c(-c4ccncc4)nc(-c4ccc(S(C)(=O)=O)cc4C)n3C)ccc2c1` [SB-633825], the “Percent Control” value in the assay with NEK3 is 65%; in the assay with NEK4, 75%; in the assay on NEK5 it was 35%; in the assay with NEK6, 91%; in the assay on NEK7 it was 65%; with NEK9 it was 57%. The “Percent Control” value is 53% in the assay with NIK, 63% in the assay with NIM1, 81% in the assay on NLK and 70% in the assay with OSR1.

With `COc1cc2ncn(-c3cc(O[C@H](C)c4ccccc4Cl)c(C(N)=O)s3)c2cc1OC` [GSK237701A], the “Percent Control” value was 85% with NEK3; 88% with NEK4; 9.1% in the assay with NEK5; 100% in the assay with NEK6; 63% in the assay on NEK7; 19% with NEK9. The “Percent Control” value was 100% with NIK, 48% with NIM1, 98% in the assay on NLK and 78% with OSR1.

Regarding `COc1cccc(-c2c[nH]c3c(N/N=C/c4ccncc4)ncnc23)c1` [GW814408X], the “Percent Control” value in the assay with NEK3 is 69%; in the assay on NEK4, 100%; in the assay on NEK5, 82%; with NEK6, 100%; in the assay on NEK7, 100%; in the assay with NEK9, 100%. The “Percent Control” value in the assay on NIK is 68%; in the assay on NIM1 it was 92%; in the assay with NLK, 97%; in the assay with OSR1, 100%.

Take `CN1CCN(C(=O)c2ccc(NC(=O)Nc3ccc(N(C)c4ccnc(Nc5ccc(CS(C)(=O)=O)cc5)n4)cc3)cc2)CC1.Cl` [GW830263A]: the “Percent Control” value in the assay on NEK3 is 66%; with NEK4 it was 85%; in the assay with NEK5, 82%; in the assay on NEK6 it was 100%; in the assay with NEK7 it was 93%; in the assay on NEK9 it was 62%. Further, the “Percent Control” value in the assay on NIK was 100%; in the assay with NIM1 it was 99%; in the assay on NLK, 80%; in the assay with OSR1, 98%.

As to `O=C(Nc1n[nH]c2nc(-c3ccc(O)cc3)c(Br)cc12)C1CC1` [SB-725317], the “Percent Control” value in the assay with NEK3 was 100%; with NEK4, 88%; in the assay with NEK5, 100%; in the assay with NEK6 it was 100%; in the assay on NEK7 it was 86%; in the assay on NEK9, 98%. The “Percent Control” value in the assay with NIK is 100%; in the assay with NIM1, 84%; in the assay with NLK, 54%; with OSR1, 100%.

`COc1cc(/C=N/Nc2ncnc3[nH]ncc23)ccc1O` [GW578748X]: the “Percent Control” value with NEK3 is 43%; in the assay on NEK4, 98%; in the assay on NEK5, 100%; in the assay with NEK6 it was 100%; in the assay on NEK7 it was 96%; in the assay with NEK9, 100%. In addition, the “Percent Control” value with NIK is 100%; in the assay on NIM1, 37%; in the assay with NLK, 100%; in the assay on OSR1, 100%.

Consider `Cl.O=C(O[C@H]1CN[C@H](C#Cc2cc3ncnc(Nc4ccc5c(cnn5Cc5ccccc5)c4)c3s2)C1)N1CCOCC1` [GSK200398A], for which the “Percent Control” value with NEK3 was 94%; with NEK4, 100%; in the assay with NEK5, 100%; in the assay on NEK6 it was 100%; in the assay on NEK7 it was 98%; with NEK9, 95%. Besides, the “Percent Control” value was 100% in the assay with NIK, 89% with NIM1, 93% in the assay on NLK and 100% in the assay on OSR1.

In the case of `COc1cc(C=NNc2ncnc3c2cnn3-c2ccccc2)ccc1O` [GW513184X], the “Percent Control” value with NEK3 is 100%; with NEK4, 100%; with NEK5, 76%; in the assay on NEK6, 82%; with NEK7, 100%; in the assay with NEK9 it was 100%. For the same compound, the “Percent Control” value is 92% with NIK, 100% with NIM1, 100% in the assay on NLK and 100% in the assay on OSR1.

As for `CN(C)c1cc2c(Nc3ccc4c(cnn4Cc4ccccc4)c3)ncnc2cn1` [GW282974X], the “Percent Control” value in the assay on NEK3 is 77%; with NEK4, 99%; in the assay on NEK5, 48%; in the assay with NEK6, 27%; in the assay on NEK7, 78%; in the assay on NEK9, 88%. Further, the “Percent Control” value in the assay with NIK was 86%; in the assay with NIM1 it was 74%; in the assay with NLK, 90%; in the assay with OSR1, 100%.

`NS(=O)(=O)c1ccc(N/N=C2\C(=O)Nc3ccc(C(=O)NCCc4c[nH]cn4)cc32)cc1` [GW300660X]: the “Percent Control” value is 78% with NEK3; 80% in the assay with NEK4; 100% in the assay with NEK5; 100% with NEK6; 100% with NEK7; 100% in the assay on NEK9. The “Percent Control” value was 74% in the assay with NIK, 14% in the assay with NIM1, 100% in the assay with NLK and 100% in the assay with OSR1.

Take `C[C@@H](Oc1cc(-n2cnc3ccc(OC4CCN(C)CC4)cc32)sc1C(N)=O)c1ccccc1Cl` [GSK579289A]: the “Percent Control” value was 92% with NEK3; 79% with NEK4; 63% in the assay with NEK5; 100% in the assay with NEK6; 69% in the assay on NEK7; 19% in the assay with NEK9. The “Percent Control” value was 82% with NIK, 51% in the assay with NIM1, 100% in the assay with NLK and 100% in the assay with OSR1.

`CCn1c(-c2nonc2N)nc2c(C#CC(C)(C)O)nc(OCCNC)cc21.Cl` [GSK949675]: the “Percent Control” value was 100% in the assay on NEK3; 100% with NEK4; 100% in the assay with NEK5; 95% in the assay with NEK6; 100% in the assay on NEK7; 100% with NEK9. For the same compound, the “Percent Control” value in the assay with NIK is 1.5%; in the assay on NIM1, 100%; in the assay on NLK, 100%; in the assay on OSR1, 100%.
